“And” between values parts separate entries of the source, which are not always exact repeats. Equal entries are not always repeated. The panel holds about 83,000 compounds, 20% with a hit somewhere; the sample as a whole holds those more often.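 Cells were grown in 96-well plates and exposed to the test compound at a single concentration for 48 hours; results are reported as percent growth, with values below 10 considered active.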 The source made the active and inactive calls.
Assays:
Experiment in all cases: NCI-60 one-dose screen, 48 h (100 = growth as untreated, 0 = no growth, -100 = all killed)
SK-MEL-2 melanoma = conditions: 10 µM
EKVX NSCLC = conditions: 10 µM
SN12C renal = conditions: 10 µM
TK-10 renal = system: TK-10 renal
ACHN renal = conditions: 10 µM
CAKI-1 renal = conditions: 10 µM
A498 renal = conditions: 10 µM
MOLT-4 leukemia = conditions: 10 µM
CCRF-CEM leukemia = conditions: 10 µM
UO-31 renal = conditions: 10 µM

Row | Compound | growth (SK-MEL-2 melanoma) | growth (EKVX NSCLC) | growth (SN12C renal) | growth (TK-10 renal; 10 µM unless noted) | growth (ACHN renal) | growth (CAKI-1 renal) | growth (A498 renal) | growth (MOLT-4 leukemia) | growth (CCRF-CEM leukemia) | growth (UO-31 renal) | growth (TK-10 renal; 10 µM) | growth (TK-10 renal; 100 µM)
1 | N#CSc1cc(S(N)(=O)=O)ccc1N | 104% (inactive) | 115% (inactive) | 101% (inactive) | 106% (inactive) | 112% (inactive) | 124% (inactive) | 118% (inactive) | 84.5% (inactive) |  |  |  | 
2 | CC(C)NC(=O)OCc1c(COC(=O)NC(C)C)c(-c2ccc(Cl)c(Cl)c2)n2c1SCC2 | 37.8% (inactive) | 62.4% (inactive) | 36.4% (inactive) | 6.38% (active) | 18.1% (inactive) | -11.5% (active) |  | 17.1% (inactive) | 24.9% (inactive) |  |  | 
3 | COc1ccccc1NC(=O)C1=C(C)NC(C)=C(C(=O)Nc2ccccc2OC)C1c1cccc([N+](=O)[O-])c1 | 79.6% (inactive) | 44.1% (inactive) | 68.4% (inactive) | 97.4% (inactive) |  | 50.1% (inactive) | 128% (inactive) | 37.4% (inactive) | 64.5% (inactive) |  |  | 
4 | CC(C)=NNC(N)=S | 112% (inactive) |  | 74.4% (inactive) | 113% (inactive) | 88.3% (inactive) | 83.3% (inactive) | 97.8% (inactive) |  | 44.2% (inactive) | 79.3% (inactive) |  | 
5 | CC1(O)OC(COc2ccc(Cl)cc2)COC1O (stereo unspecified) | 126% (inactive) | 94.7% (inactive) | 101% (inactive) | 108% (inactive) | 103% (inactive) | 90.1% (inactive) | 100% (inactive) | 60.9% (inactive) | 98.7% (inactive) |  |  | 
6 | O=C(O)/C=C/c1ccc2c(c1)CCC2 | 110% (inactive) |  | 95.4% (inactive) | 107% (inactive) | 107% (inactive) | 94.5% (inactive) | 111% (inactive) | 97.1% (inactive) | 83.5% (inactive) | 99.7% (inactive) |  | 
7 | CN(C)Cc1cc(C(C)(C)CC(C)(C)C)ccc1O | 71.1% (inactive) | 98.4% (inactive) |  | 99.8% (inactive) | 82.4% (inactive) | 90.7% (inactive) | 116% (inactive) |  | 99.6% (inactive) | 76.2% (inactive) |  | 
8 | O=C(O)COCC(=O)O | 107% (inactive) |  | 102% (inactive) | 124% (inactive) | 103% (inactive) | 97.5% (inactive) | 110% (inactive) | 99.1% (inactive) | 101% (inactive) | 91.4% (inactive) |  | 
9 | O=C(c1ccc(O)cc1)c1ccc(O)cc1 | 101% (inactive) |  | 109% (inactive) | 95% (inactive) | 107% (inactive) | 110% (inactive) | 73.9% (inactive) |  | 106% (inactive) | 85% (inactive) |  | 
10 | CCCCCCCO | 134% (inactive) |  | 99.4% (inactive) | 117% (inactive) | 92.5% (inactive) | 110% (inactive) | 105% (inactive) | 96.4% (inactive) | 103% (inactive) | 82.1% (inactive) |  | 
11 | COc1cc2c3cc1Oc1c(OC)c(OC)cc4c1C(Cc1ccc(O)c(c1)Oc1ccc(cc1)CC3N(C)CC2)N(C)CC4 (stereo unspecified) | -16% (active) |  | 16.9% (inactive) |  | 18.9% (inactive) |  | 21.4% (inactive) | -3.59% (active) | 2.18% (active) | 2.84% (active) | 4.81% (active) | 96% (inactive) and -100% (active)
12 | Cc1cc2nc(CC(=O)c3ccccc3)c(=O)[nH]c2cc1C | 102% (inactive) | 55.5% (inactive) | 93.8% (inactive) | 149% (inactive) |  | 76.2% (inactive) | 127% (inactive) | 89% (inactive) | 88.5% (inactive) |  |  | 
13 | Cc1ccc(C(=O)NC2c3ccccc3Oc3ccccc32)cc1 | 66.4% (inactive) | 64.6% (inactive) |  | 54.4% (inactive) |  | 64.9% (inactive) | 43.5% (inactive) | 45.5% (inactive) | 56.7% (inactive) | 34.4% (inactive) |  | 
14 | CC(C)=CC(=O)OC(=O)C=C(C)C | 108% (inactive) |  | 100% (inactive) | 102% (inactive) | 105% (inactive) | 108% (inactive) | 124% (inactive) |  |  | 94.5% (inactive) |  | 
15 | CCO/C=C1\SC(=S)N(c2cccc(C)c2)C1=O | 110% (inactive) |  | 106% (inactive) | 98.9% (inactive) | 106% (inactive) | 101% (inactive) | 113% (inactive) | 95.7% (inactive) |  | 79.3% (inactive) |  | 
16 | CC(C)(C)n1nc(C2CC2)c(Br)c1NC(=O)c1ccccc1F | 103% (inactive) |  | 102% (inactive) | 103% (inactive) | 101% (inactive) | 80.8% (inactive) | 101% (inactive) | 93.3% (inactive) |  | 91.5% (inactive) |  | 
17 | O=C(O)CCC(NC(=O)OCc1ccccc1)C(=O)O (stereo unspecified) | 105% (inactive) |  | 100% (inactive) | 93.1% (inactive) | 111% (inactive) | 101% (inactive) | 106% (inactive) | 105% (inactive) | 101% (inactive) | 94.9% (inactive) |  | 
18 | O=C1C=C(Nc2ccc([N+](=O)[O-])cc2)c2ccccc2C1=O | -7.97% (active) |  | 39.8% (inactive) | 80.4% (inactive) | 45.8% (inactive) | 67.9% (inactive) | 40.6% (inactive) | 28.5% (inactive) | 38.9% (inactive) | 30% (inactive) |  | 
19 | O=C(Nc1ccccc1C(=O)NCC1CC1)c1cccs1 | 113% (inactive) |  | 100% (inactive) | 114% (inactive) | 103% (inactive) | 82.7% (inactive) | 106% (inactive) | 111% (inactive) |  | 89.4% (inactive) |  | 
20 | COC(=O)c1ccc(NC(=O)CCl)cc1 | 66% (inactive) |  | 76.6% (inactive) | 88% (inactive) | 85.7% (inactive) | 83.9% (inactive) | 97.4% (inactive) | 72.7% (inactive) |  | 107% (inactive) |  | 
21 | CC(C)CCCC(=O)O | 102% (inactive) |  | 106% (inactive) | 105% (inactive) | 104% (inactive) | 105% (inactive) | 86.8% (inactive) | 119% (inactive) | 101% (inactive) | 95.4% (inactive) |  | 
22 | CC[N+](C)(CC)CCO | 109% (inactive) |  | 98% (inactive) | 95.3% (inactive) | 106% (inactive) | 94% (inactive) | 109% (inactive) | 101% (inactive) |  | 92% (inactive) |  | 
23 | c1ccc2c(c1)Sc1ccccc1S2 | 112% (inactive) |  | 93.2% (inactive) | 99.4% (inactive) | 109% (inactive) | 103% (inactive) | 94.3% (inactive) | 111% (inactive) | 97.3% (inactive) | 98.9% (inactive) |  | 
24 | COc1cc(C2c3cc4c(cc3C3OC(=O)C2C3CO)OCO4)cc(OC)c1OC (stereo unspecified) | 7.33% (active) |  | 23.8% (inactive) | 49.6% (inactive) | 24.9% (inactive) | 37.4% (inactive) | -7.83% (active) | -9.4% (active) | -7.15% (active) | 38.2% (inactive) |  | 
25 | Cc1ccc(S(=O)(=O)O)c(C)c1 | 112% (inactive) |  | 103% (inactive) | 101% (inactive) | 103% (inactive) | 96.3% (inactive) | 94.1% (inactive) | 98.6% (inactive) | 100% (inactive) | 73.6% (inactive) |  | 
26 | CC(=O)NCc1cc(C)c(C)cc1C | 98% (inactive) |  | 103% (inactive) | 92.6% (inactive) | 104% (inactive) | 98.8% (inactive) | 118% (inactive) | 96.2% (inactive) |  | 83.6% (inactive) |  | 
27 | Cc1ccc(CCCC(=O)O)c(C)c1 | 91.1% (inactive) |  | 97.9% (inactive) | 95% (inactive) | 98.3% (inactive) | 99.7% (inactive) | 101% (inactive) | 98.7% (inactive) |  | 90.9% (inactive) |  | 

From PubChem BioAssay (NCI)
